Source: ChEMBL document CHEMBL3988442, “University of Dundee, Small-Polar-MMV Screening Library” (2021)
For part of these data: Entries with a potency or affinity are not part of this list.

Legend:
Parameters in all cases: scale not given: direction of the effect not stated beside the values
[1] = molecular target: Protein translocase subunit SecA (Escherichia coli (strain K12)) (UniProt P10408); assay: Assay to Identify E. coli SecA ATPase Inhibitors; type: functional; conditions: 30 µM
[2] = molecular target: T1, Ubiquitin-activating enzyme e1, putative (Leishmania donovani (strain BPK282A1)) (UniProt E9BSI1); assay: Leishmania donovani Ubiquitin Activating Enzyme (LdE1); type: functional; conditions: 30 µM
T1 sequence (whole entry): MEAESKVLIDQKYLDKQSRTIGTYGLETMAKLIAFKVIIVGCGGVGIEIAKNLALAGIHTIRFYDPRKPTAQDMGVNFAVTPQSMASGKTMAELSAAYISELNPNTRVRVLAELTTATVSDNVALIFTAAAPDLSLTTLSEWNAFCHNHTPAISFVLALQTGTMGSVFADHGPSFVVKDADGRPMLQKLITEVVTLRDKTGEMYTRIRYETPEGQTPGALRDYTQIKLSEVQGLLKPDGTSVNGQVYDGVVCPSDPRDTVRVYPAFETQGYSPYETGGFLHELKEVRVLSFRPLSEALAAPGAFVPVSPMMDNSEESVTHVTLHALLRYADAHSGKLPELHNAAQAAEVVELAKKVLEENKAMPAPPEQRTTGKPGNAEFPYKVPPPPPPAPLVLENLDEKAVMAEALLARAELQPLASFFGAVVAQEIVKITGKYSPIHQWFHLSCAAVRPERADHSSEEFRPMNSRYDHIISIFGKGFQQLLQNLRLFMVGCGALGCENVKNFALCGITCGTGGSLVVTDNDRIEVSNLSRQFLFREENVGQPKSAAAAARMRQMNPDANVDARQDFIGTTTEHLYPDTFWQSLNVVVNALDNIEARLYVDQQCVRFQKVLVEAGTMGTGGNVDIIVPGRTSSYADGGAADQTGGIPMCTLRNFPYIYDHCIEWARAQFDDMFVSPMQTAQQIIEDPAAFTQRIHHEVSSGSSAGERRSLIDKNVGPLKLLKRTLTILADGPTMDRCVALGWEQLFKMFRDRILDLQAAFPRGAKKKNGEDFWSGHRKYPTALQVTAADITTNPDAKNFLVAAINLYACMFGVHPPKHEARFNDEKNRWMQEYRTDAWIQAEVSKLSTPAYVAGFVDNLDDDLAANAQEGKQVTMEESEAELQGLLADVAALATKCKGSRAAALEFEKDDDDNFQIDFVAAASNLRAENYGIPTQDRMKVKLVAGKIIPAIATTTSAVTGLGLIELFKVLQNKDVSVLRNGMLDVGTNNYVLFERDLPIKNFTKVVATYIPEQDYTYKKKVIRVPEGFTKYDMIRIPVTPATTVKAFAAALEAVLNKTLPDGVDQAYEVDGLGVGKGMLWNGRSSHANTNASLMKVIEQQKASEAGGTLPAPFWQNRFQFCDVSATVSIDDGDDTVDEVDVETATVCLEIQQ

[3] = molecular target: AMP-activated protein kinase, AMPK (Homo sapiens) (UniProt P54646+O43741+P54619+Q9UGJ0+Q9Y478+Q13131+Q9UGI9); assay: AMP-dependent Kinase enzyme assay. An in vitro enzyme assay that detects ADP turnover that is directly proportional to AMPK activity. This uses naive AMPK that is activated during the assay with MK-8722; type: functional; conditions: 30 µM
[4] = molecular target: Sialic acid-binding Ig-like lectin 9 (Homo sapiens) (UniProt Q9Y336); assay: Hs-Siglec9 ALPHAscreen SOP 20170721; conditions: 10 µM
Sialic acid-binding Ig-like lectin 9 (Homo sapiens), sequence (Q9Y336 whole entry): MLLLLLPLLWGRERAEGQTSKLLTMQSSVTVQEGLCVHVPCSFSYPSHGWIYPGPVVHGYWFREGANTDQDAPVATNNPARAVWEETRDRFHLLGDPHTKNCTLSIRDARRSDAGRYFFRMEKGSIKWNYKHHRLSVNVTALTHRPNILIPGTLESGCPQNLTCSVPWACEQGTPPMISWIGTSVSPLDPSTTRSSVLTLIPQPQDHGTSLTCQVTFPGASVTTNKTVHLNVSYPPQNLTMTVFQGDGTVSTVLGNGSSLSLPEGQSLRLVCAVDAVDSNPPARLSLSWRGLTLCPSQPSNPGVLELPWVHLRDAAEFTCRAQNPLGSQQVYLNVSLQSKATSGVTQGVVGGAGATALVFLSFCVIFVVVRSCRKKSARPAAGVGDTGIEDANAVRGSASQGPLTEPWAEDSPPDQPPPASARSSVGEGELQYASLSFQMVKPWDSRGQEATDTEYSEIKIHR

Trypanosoma cruzi = assay: Trypanosoma cruzi phosphomannomutase and mannose-1-phosphate guanylyltransferase assay; type: functional; conditions: 10 µM
[5] = molecular target: T2, Arginase-2, mitochondrial (Homo sapiens) (UniProt P78540); assay: in vitro enzyme assay to detect the production of urea directly proportional to the activity of Arginase II; type: functional; conditions: 33.3 µM; note: in the data most compounds retested in dose-response had high values
T2 sequence (whole entry): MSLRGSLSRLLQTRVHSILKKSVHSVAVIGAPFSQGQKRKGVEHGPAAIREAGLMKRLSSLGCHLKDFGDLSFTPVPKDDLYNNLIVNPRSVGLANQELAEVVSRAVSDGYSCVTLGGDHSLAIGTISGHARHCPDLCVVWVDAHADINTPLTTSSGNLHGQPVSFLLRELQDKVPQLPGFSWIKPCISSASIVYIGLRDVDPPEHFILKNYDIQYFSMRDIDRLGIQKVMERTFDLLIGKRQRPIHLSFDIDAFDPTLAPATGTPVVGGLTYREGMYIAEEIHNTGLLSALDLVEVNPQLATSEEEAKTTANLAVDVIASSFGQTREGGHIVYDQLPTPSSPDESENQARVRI

[6] = molecular target: T3, Proteasome subunit beta (Trypanosoma cruzi) (UniProt O96673); assay: Trypanosoma cruzi proteasome chymotrypsin-like activity (TcProtChymo) assay.; note: in the data most compounds retested in dose-response had high values; type: functional; conditions: 9.37 µM
T3 sequence (whole entry): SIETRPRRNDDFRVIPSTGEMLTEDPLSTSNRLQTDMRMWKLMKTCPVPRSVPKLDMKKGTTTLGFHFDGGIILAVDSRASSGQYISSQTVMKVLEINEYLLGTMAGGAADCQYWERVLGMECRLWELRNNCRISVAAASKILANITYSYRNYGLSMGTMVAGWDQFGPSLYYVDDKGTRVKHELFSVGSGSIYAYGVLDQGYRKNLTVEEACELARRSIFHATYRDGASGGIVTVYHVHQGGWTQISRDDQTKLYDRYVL

Homo sapiens = species on record: Homo sapiens; assay: To identify inhibition of the IFN signalling (Jak-Stat) pathway via expression of an eGFP reporter gene under the control of an IFN-stimulated response element (ISRE) containing MxA promoter.; type: functional; conditions: 30 µM
[7] = molecular target: T4, Tyrosyl-tRNA synthetase, putative (Trypanosoma cruzi (strain CL Brener)) (UniProt Q4DSP6); assay: Trypanosoma cruzi tyrosyl tRNA synthetase (TcYRS) _High Tyrosine SOP; type: functional; conditions: 30 µM; note: in the data most compounds retested in dose-response had high values
T4 sequence (whole entry): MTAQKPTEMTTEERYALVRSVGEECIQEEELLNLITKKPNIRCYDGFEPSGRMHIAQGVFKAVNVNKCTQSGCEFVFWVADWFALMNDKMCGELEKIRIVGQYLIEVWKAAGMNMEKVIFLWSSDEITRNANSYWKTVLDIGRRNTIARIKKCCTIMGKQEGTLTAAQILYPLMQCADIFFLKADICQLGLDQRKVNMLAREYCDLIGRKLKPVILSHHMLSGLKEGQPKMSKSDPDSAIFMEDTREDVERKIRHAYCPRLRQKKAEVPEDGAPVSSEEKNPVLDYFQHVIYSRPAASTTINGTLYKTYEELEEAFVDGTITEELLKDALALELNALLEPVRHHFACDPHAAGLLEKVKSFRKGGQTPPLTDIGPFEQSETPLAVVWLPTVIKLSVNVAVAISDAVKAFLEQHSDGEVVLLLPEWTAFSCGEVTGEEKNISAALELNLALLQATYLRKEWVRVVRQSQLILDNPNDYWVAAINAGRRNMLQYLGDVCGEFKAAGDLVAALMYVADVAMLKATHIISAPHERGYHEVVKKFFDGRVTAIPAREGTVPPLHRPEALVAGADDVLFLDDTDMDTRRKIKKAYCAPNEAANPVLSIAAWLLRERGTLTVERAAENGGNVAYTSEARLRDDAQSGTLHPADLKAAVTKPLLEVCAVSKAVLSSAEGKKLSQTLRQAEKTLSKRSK

[8] = molecular target: T4, Tyrosyl-tRNA synthetase, putative (Trypanosoma cruzi (strain CL Brener)); assay: Trypanosoma cruzi tyrosyl tRNA synthetase (TcYRS) SOP; type: functional; conditions: 30 µM
[9] = molecular target: Chromo domain-containing protein 1 (Saccharomyces cerevisiae (strain ATCC 204508 / S288c) (Baker's yeast)) (UniProt P32657); assay: ScCHD-1 Enzyme Inhibition Assay; type: functional; conditions: 30 µM; note: in the data most compounds retested in dose-response had high values
Chromo domain-containing protein 1 (Saccharomyces cerevisiae (strain ATCC 204508 / S288c) (Baker's yeast)), sequence (P32657 whole entry, the tested form may be a part): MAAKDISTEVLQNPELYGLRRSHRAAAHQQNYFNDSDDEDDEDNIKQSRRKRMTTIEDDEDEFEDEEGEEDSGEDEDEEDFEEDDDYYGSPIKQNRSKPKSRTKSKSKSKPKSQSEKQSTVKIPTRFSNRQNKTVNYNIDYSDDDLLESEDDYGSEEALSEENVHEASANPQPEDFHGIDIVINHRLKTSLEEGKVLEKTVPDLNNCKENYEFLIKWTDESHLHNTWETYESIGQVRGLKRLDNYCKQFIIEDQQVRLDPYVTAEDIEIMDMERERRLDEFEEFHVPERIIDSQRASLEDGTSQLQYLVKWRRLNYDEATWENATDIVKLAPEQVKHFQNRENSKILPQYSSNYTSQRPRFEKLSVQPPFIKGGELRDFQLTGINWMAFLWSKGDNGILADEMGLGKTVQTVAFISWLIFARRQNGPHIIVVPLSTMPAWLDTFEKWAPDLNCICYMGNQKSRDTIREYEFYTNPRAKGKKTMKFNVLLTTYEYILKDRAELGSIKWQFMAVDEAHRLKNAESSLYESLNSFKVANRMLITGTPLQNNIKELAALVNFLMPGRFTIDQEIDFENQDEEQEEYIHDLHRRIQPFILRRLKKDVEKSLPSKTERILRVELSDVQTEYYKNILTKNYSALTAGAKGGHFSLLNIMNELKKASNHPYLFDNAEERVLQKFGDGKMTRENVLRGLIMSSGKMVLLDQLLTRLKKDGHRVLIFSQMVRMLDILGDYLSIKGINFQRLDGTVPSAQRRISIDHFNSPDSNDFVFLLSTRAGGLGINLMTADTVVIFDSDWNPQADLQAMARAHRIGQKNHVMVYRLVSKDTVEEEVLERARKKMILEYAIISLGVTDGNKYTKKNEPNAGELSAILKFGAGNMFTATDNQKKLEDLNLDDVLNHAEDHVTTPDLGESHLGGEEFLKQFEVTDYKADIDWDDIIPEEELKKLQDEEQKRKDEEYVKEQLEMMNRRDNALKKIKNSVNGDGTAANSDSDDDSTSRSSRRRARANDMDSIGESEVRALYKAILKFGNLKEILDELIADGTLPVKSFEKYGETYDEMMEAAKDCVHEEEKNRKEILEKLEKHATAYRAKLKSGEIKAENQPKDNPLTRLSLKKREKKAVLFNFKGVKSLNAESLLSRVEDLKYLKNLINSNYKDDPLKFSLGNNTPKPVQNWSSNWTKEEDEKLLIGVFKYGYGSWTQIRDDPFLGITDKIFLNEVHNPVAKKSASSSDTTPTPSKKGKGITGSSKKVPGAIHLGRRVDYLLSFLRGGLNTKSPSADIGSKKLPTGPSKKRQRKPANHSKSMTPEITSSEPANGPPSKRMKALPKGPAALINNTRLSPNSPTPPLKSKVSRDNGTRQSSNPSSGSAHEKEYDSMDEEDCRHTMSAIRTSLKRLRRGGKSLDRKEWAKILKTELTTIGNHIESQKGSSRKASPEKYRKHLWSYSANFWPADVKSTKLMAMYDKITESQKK

Protein translocase subunit SecA (Escherichia coli (strain K12)), sequence (P10408 whole entry): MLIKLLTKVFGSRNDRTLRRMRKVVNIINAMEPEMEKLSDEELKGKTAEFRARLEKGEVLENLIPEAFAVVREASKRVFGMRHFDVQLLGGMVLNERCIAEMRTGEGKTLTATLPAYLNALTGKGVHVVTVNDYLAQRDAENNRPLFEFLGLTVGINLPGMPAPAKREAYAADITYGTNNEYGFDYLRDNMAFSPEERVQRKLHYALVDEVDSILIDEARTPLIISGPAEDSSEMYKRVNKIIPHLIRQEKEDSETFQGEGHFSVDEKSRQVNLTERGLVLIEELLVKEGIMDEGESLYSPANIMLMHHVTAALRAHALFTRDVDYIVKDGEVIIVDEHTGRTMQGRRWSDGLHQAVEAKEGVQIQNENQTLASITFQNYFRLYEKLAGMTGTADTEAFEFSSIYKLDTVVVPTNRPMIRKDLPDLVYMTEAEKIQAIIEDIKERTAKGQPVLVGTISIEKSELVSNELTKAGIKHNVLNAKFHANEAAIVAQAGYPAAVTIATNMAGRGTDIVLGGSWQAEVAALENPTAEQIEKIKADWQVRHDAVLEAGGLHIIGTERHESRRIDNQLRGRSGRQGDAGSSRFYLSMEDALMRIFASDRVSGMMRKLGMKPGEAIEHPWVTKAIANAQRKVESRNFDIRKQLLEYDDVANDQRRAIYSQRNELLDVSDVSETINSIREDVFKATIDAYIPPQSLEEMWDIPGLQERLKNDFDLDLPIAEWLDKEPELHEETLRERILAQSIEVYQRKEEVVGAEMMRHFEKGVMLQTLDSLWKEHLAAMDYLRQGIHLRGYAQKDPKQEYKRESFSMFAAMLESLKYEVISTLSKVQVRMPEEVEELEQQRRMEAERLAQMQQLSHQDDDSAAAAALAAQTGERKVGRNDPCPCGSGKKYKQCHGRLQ

Structure (SMILES)	Percent Effect [1] [%]	Percent Effect [2] [%]	Percent Effect [3] [%]	Percent Effect [4] [%]	Percent Effect (Trypanosoma cruzi) [%]	Percent Effect [5] [%]	Percent Effect [6] [%]	Percent Effect (Homo sapiens) [%]	Percent Effect [7] [%]	Percent Effect [8] [%]	Percent Effect [9] [%]
Cc1nn(-c2ccccc2)nc1C(=O)N1CCCC1c1cnn(C)c1 (stereo unspecified)	-5.15	0	-0.474	2.1	-2.32	-4.99	0.539	12.6	2.97	6.1	7.07
O=C(c1ccc(O)c(Cl)c1)N1CCC(c2n[nH]c(C3CC3)n2)CC1	-6.1	3.8	-0.285	-6.96	-5.44	-1.5	9.61	8.98	1.04	0	-0.322
CC(=O)NCC(=O)N1CCn2cc(CN3CCN(C)CC3)nc2C1	-4.28	10.4	-0.0716	14.9	7.57	-1.38	6.16	9.49	8.6	16.1	-0.16
O=C(NCCCn1cccn1)C1(c2ccc(F)cc2)CC1	0.73	16.4	0.361	3.37	3.72	10.4	8.87	-5.73	6.45	12.5	-4.26
CCOCC(O)CN1CCN(C(=O)c2cccc(F)c2)CC1 (stereo unspecified)	-1.53	2.7	-2.77	-2.18	7.92	-2.86	5.17	13.8	0.529	-9.76	-2.68
Cc1ccc(CC(=O)N2CCOC(c3nc(C(C)(C)C)n[nH]3)C2)cn1 (stereo unspecified)	-3.58	12.5	-9.66	13.3	4.76	-0.442	7.72	2.71	3.16	5.13	-2.81
CN(C)C(=O)N1CCc2c(nnn2C)C1COCc1ccccc1 (stereo unspecified)	-4.49	21.3	-8.1	-0.726	5.21	-42.1	13.7	-0.202	7.29	27.5	-6.92
Cc1cc(C)cc(C2(C(=O)N3CCCC(n4cncn4)C3)CC2)c1 (stereo unspecified)	-0.118	16.2	3.34	-6.31	-3.44	2.4	7.36	12.7	6.93	18.3	-6.26
O=C(NCc1cc[nH]n1)NCC(c1ccccc1Cl)N1CCCC1 (stereo unspecified)	-5.47	5.41	-5.47	2.23	-2.25	4.22	13.1	-4.64	5.38	13.6	-1.7
COc1ccccc1CC(=O)N1CCC(NCc2cc[nH]c2)CC1	-0.99	18.9	-7.09	-3.31	4.92	5.36	16.3	5.88	11.9	23.2	-7.56
CCN1CCn2c(C)cnc2C12CCN(C(=O)c1ccc(Cl)cc1)CC2	-4.5	10.7	9.36	-7.09	-6.95	-59	11.1	4.01	2.08	10	-6.26
CN(Cc1cccs1)C(=O)CS(=O)(=O)Cc1ccc(Cl)c(Cl)c1	-3.83	2.6	4.47	-21.6	5.39	-2.74	16.7	6.68	-11.4	-2.35	-21.7
COCCNC(=O)CCc1c(C)nn(-c2nc(C)c(C)c(=O)[nH]2)c1C	0.376	7.79	-3.21	-3.83	-7	23.9	8.01	4.73	8.47	14.1	-7.76
CCOC(=O)CCNC(=O)N1CCN(c2nc3ccccc3n2C)CC1	-1.65	10.4	1.91	4.46	-5.42	-266	12.2	-4.19	2.12	16.7	-7.17
CCN(c1ccc(C(=O)N2CCCC2)cc1)S(=O)(=O)CC	2.05	-1.39	3.96	-5.1	-0.486	1.32	2.46	-27.1	1.05	0	2.93
CN(CCOc1cccc(CN)c1)C1CCOCC1	1.04	2.7	-5.71	-2.08	1.54	-5.24	7.41	-5.29	1.59	9.76	13.5
CNCC(=O)N1CCCC(c2nccnc2Oc2cccc(F)c2)C1 (stereo unspecified)	-7.42	10.7	10	-1.6	-3.74	-3.03	9.25	11.8	3.19	3.85	-4.73
CS(=O)(=O)N1CCC(C(=O)NC(Cc2ccsc2)c2ccccn2)CC1 (stereo unspecified)	-4.27	6.76	8.49	4.61	2.17	1.16	4.84	13.2	5.38	9.09	-8.15
Cc1nc(C2CCCN(C(=O)c3scnc3C)C2)no1 (stereo unspecified)	-3.05	6.94	-13.5	8.6	4.76	1.77	14.2	-0.897	-1.05	2.56	-2.17
CC(C)CCNC(=O)c1sccc1N(C)S(=O)(=O)c1ccccc1	-0.473	23.7	-3.53	-18.2	-0.0974	-3.55	10.3	23.3	-3.19	5.2	-3.5
CN(C)C(=O)N1C[C@@H]2COC[C@]2(CNS(C)(=O)=O)C1	-1.78	-2.7	5.5	5.41	-1.27	2.87	16.8	-0.0949	0	-5.13	3.04
